The results in this text go back to PubChem BioAssay (NCI).

About 83,000 compounds went through this panel and 20% of them were active in at least one assay; those are over-represented in the sample as a whole.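 Single-concentration screen, 48 h exposure, 96-well plates. Endpoint: percent growth. Below 10 = active.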 A number with no mark means an inactive call. Calls of active or inactive are those of the source.

For this assay, the system named is MDA-MB-468 breast. Description: NCI-60 one-dose screen, 48 h (100 = growth as untreated, 0 = no growth, -100 = all killed). The conditions noted are these: 10 µM unless noted.
With `C#CCC1(c2ccc(F)c(F)c2)NS(=O)(=O)c2ccccc21` (stereo not given), the growth is 95.2%.
As to `COc1cc2nccc(Oc3ccc(NC(=O)Nc4cc(C)on4)c(Cl)c3)c2cc1OC`, the growth is 15%.
For `CN(Cc1ccccc1)c1nc(Cl)c(C2CC(c3ccc(F)cc3)=NN2C=O)s1` (stereo not given), the growth is 77.5%.
The figure for `Nc1c(C(=O)Nc2cccc3cnccc23)sc2nc3c(cc12)C(=O)CCC3` is 47.9%; for `CC(=O)O[C@@H]1C(=O)N(c2cnccn2)[C@H]1c1ccccc1[N+](=O)[O-]` it is -4.17% (active); for `COc1ccccc1NC(=O)OCC12COCN1COC2` it is 101%.
As for `O=c1[nH]c(Sc2sc3ccc(Cl)cc3c2CBr)nc(=S)[nH]1`, the growth is 19.1%.
For `Cc1ccccc1C(=O)NN`, the growth is 121%.
Consider `COc1c(O)cc2oc3cc(O)c(CC=C(C)C)c(O)c3c(=O)c2c1C/C=C(\C)CCC=C(C)C`, for which the growth was 82.1%.
The figure for `O=C(N/N=C/c1ccc(Oc2ccccc2)cc1)c1cnn2c1NC(c1ccccc1)C2` (stereo not given) is 30.2%; for `COc1cc(CNC(=O)CSc2nc3ccccc3c(=O)n2Cc2cc(OC)c(OC)c(OC)c2)cc(OC)c1OC` it is 91.7%; for `CCOC(=O)c1sc2nc(-c3cc(OC)c(OC)c(OC)c3)nc(N3CCOCC3)c2c1C` it is 11.3%.
The figure for `O=C(Nc1nc(-c2ccc(Br)cc2)cs1)c1cc(-c2ccc(Br)cc2)nc2ccc(Cl)cc12` is 102%; for `O=c1oc2ccccc2cc1-c1csc(N/N=C/c2cc3ccccc3nc2Cl)n1` it is 105%; for `OC(CBr)CCBr` (stereo not given) it is 97.4%.
